Assay [1] is described as follows: NCI Yeast Anticancer Drug Screen. Data for the rad50 strain (AID 155).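 Note: 0% = growth of vehicle-only cultures of the same strain.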 Conditions: S. cerevisiae rad50 strain growth inhibition, hits give high values. The essentials: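 Readout: growth inhibition relative to vehicle-treated cultures. Compound exposure was carried out in a genetically defined yeast strain deficient in DNA damage repair.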
Assay [2] in a line: NCI Yeast Anticancer Drug Screen. Data for the mec2-1 strain (AID 157). Conditions: S. cerevisiae mec2-1 strain, hits give high values. The essentials:
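Mutant yeast (mec2-1) grown with compound; growth inhibition relative to vehicle control reported.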

Assay [3] in a line: NCI Yeast Anticancer Drug Screen. Data for the sgs1 mgt1 strain (AID 161).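 Note: 0% = growth of cultures given vehicle only.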 Conditions: S. cerevisiae sgs1 mgt1 strain, hits give high values. The essentials:
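Compounds are added to genetically altered yeast, and growth is compared with cultures given vehicle alone to give percent inhibition.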

Assay [4] is described as follows: NCI Yeast Anticancer Drug Screen. Data for the cln2 rad14 strain (AID 165).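 Note: 0% = growth equal to vehicle treated cultures.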 The settings on record: S. cerevisiae cln2 rad14 strain, hits give high values. The essentials:
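Readout is yeast growth inhibition versus vehicle-treated controls, using a strain with cln2 and rad14 alterations exposed to compound.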

The nature of assay [5]: NCI Yeast Anticancer Drug Screen. Data for the bub3 strain (AID 167). The settings on record: S. cerevisiae bub3 mutant strain, hits give high values. An outline of the steps:
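Readout: yeast growth inhibition, expressed relative to vehicle-only wells. The test organism is a mutant strain from a panel with lesions in DNA repair or checkpoint genes.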

Assay [6] is described as follows: NCI Yeast Anticancer Drug Screen. Data for the mlh1 rad18 strain (AID 175). Conditions: S. cerevisiae mlh1 rad18 strain growth inhibition, hits give high values. The essentials: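 Genetically defined yeast (DNA repair-deficient) exposed to compounds; growth inhibition determined relative to vehicle.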
Where [7] appears, read: at 5.0 µM (retest, dose inferred, filed as 0.5).
[8] abbreviates: at 50.0 µM (retest, dose inferred, filed as 5.0).

Consider ten molecules from PubChem BioAssay (NCI).

About 79,000 compounds went through this panel and 15% of them were active in at least one assay; those are over-represented in the sample as a whole. A number with no mark means an inactive call. Active and inactive are the calls of the source. Cut-off read from the data, not from the text of the source: active = growth inhibition above about 70%; inactive = the rest.

In the case of `CCCc1nc2ccccc2c(=O)n1/N=C/c1ccccc1O`, the growth inhibition in assay [1] (setting [7]) was 4%; in assay [1] (setting [8]), -5%; in assay [1] (at 50.0 µM), 44.2%; in assay [2] (setting [7]) it was -1%; in assay [2] (setting [8]), -1%; in assay [2] (at 50.0 µM), 47.9%. Further, the growth inhibition in assay [3] (setting [7]) was 4%; in assay [3] (setting [8]), -1%; in assay [3] (at 50.0 µM), 72.4% (active); in assay [4] (setting [7]) it was -4%; in assay [4] (setting [8]), -2%; in assay [4] (at 50.0 µM), 53.8%. The growth inhibition in assay [5] (setting [7]) was -2%; in assay [5] (setting [8]), -2%; in assay [5] (at 50.0 µM), 82.5% (active); in assay [6] (setting [7]) it was -2%; in assay [6] (setting [8]), 2%; in assay [6] (at 50.0 µM), 71% (active).

For the molecule `CC(C)(C)c1ccc(-n2c3nc(=O)n(-c4ccccc4C(F)(F)F)c(=O)c-3cc3ccccc32)cc1`, the growth inhibition is 13% in assay [1] (setting [7]); 96% (active) in assay [1] (setting [8]); 59.1% in assay [1] (at 50.0 µM); 3% in assay [2] (setting [7]); 99% (active) in assay [2] (setting [8]); 50% in assay [2] (at 50.0 µM). Also, the growth inhibition in assay [3] (setting [7]) is 10%; in assay [3] (setting [8]), 98% (active); in assay [3] (at 50.0 µM) it was 61.1%; in assay [4] (setting [7]), 13%; in assay [4] (setting [8]) it was 97% (active); in assay [4] (at 50.0 µM) it was 60.5%. The growth inhibition in assay [5] (setting [7]) is 8%; in assay [5] (setting [8]), 98% (active); in assay [5] (at 50.0 µM), 47.1%; in assay [6] (setting [7]) it was 15%; in assay [6] (setting [8]), 98% (active); in assay [6] (at 50.0 µM), 65.6%.

On to `Cc1cc([N+](=O)[O-])cc(C)c1OC(=O)Nc1c(Cl)cccc1Cl`, for which the growth inhibition in assay [1] (setting [7]) is 37%; in assay [1] (setting [8]) it was 37%; in assay [1] (at 50.0 µM) it was 31.6%; in assay [2] (setting [7]), 30%; in assay [2] (setting [8]), 45%; in assay [2] (at 50.0 µM) it was 22.1%. Also, the growth inhibition in assay [3] (setting [7]) is 46%; in assay [3] (setting [8]) it was 71% (active); in assay [3] (at 50.0 µM) it was 55.4%; in assay [4] (setting [7]), 32%; in assay [4] (setting [8]) it was 36%; in assay [4] (at 50.0 µM), 22.1%. Moreover, the growth inhibition in assay [5] (setting [7]) was 24%; in assay [5] (setting [8]) it was 68%; in assay [5] (at 50.0 µM), 23.1%; in assay [6] (setting [7]) it was 48%; in assay [6] (setting [8]) it was 56%; in assay [6] (at 50.0 µM) it was 24.1%.

In the case of `CC1=C(C(=O)Nc2cccc(C(F)(F)F)c2)C(c2ccccc2F)C(C(=O)Nc2cccc(C(F)(F)F)c2)=C(C)N1`, the growth inhibition in assay [1] (setting [7]) is 46%; in assay [1] (setting [8]), 46%; in assay [1] (at 50.0 µM), 78.4% (active); in assay [2] (setting [7]), 46%; in assay [2] (setting [8]), 46%; in assay [2] (at 50.0 µM) it was 78.9% (active). The growth inhibition in assay [3] (setting [7]) is 29%; in assay [3] (setting [8]), 29%; in assay [3] (at 50.0 µM), 85.9% (active); in assay [4] (setting [7]), 21%; in assay [4] (setting [8]), 21%; in assay [4] (at 50.0 µM), 85.7% (active). Also, the growth inhibition was 37% in assay [5] (setting [7]); 37% in assay [5] (setting [8]); 85.2% (active) in assay [5] (at 50.0 µM); 47% in assay [6] (setting [7]); 47% in assay [6] (setting [8]); 80.4% (active) in assay [6] (at 50.0 µM).

For `CNC(=O)N(C1=NCC(C)S1)c1ccc(C)c(C)c1` (stereo not given), the growth inhibition in assay [1] (setting [7]) is -13%; in assay [1] (setting [8]) it was 97% (active); in assay [1] (at 50.0 µM), 63.9%; in assay [2] (setting [7]), -21%; in assay [2] (setting [8]), 98% (active); in assay [2] (at 50.0 µM), 74.9% (active). In addition, the growth inhibition is -36% in assay [3] (setting [7]); 95% (active) in assay [3] (setting [8]); 71.8% (active) in assay [3] (at 50.0 µM); -17% in assay [4] (setting [7]); 76% (active) in assay [4] (setting [8]); 57.2% in assay [4] (at 50.0 µM). Further, the growth inhibition in assay [5] (setting [7]) was -22%; in assay [5] (setting [8]) it was 98% (active); in assay [5] (at 50.0 µM) it was 79.2% (active); in assay [6] (setting [7]), -17%; in assay [6] (setting [8]) it was 89% (active); in assay [6] (at 50.0 µM), 69%.

For `Cc1ccc(S(=O)(=O)C(=S)Sc2ccccc2)cc1`, the growth inhibition in assay [1] (setting [7]) is 6%; in assay [1] (setting [8]) it was 82% (active); in assay [1] (at 50.0 µM) it was 45.5%; in assay [2] (setting [7]), 8%; in assay [2] (setting [8]) it was 89% (active); in assay [2] (at 50.0 µM), 39.5%. The growth inhibition in assay [3] (setting [7]) is 10%; in assay [3] (setting [8]) it was 88% (active); in assay [3] (at 50.0 µM), 80.6% (active); in assay [4] (setting [7]) it was 6%; in assay [4] (setting [8]), 63%; in assay [4] (at 50.0 µM), 33.7%. The growth inhibition in assay [5] (setting [7]) is 17%; in assay [5] (setting [8]), 90% (active); in assay [5] (at 50.0 µM) it was 36.5%; in assay [6] (setting [7]), 11%; in assay [6] (setting [8]), 92% (active); in assay [6] (at 50.0 µM) it was 79.8% (active).

Regarding `C=C(CN(C)C)C(=O)c1ccc(Oc2ccccc2)cc1`, the growth inhibition in assay [1] (setting [7]) was 99% (active); in assay [1] (setting [8]), 100% (active); in assay [1] (at 50.0 µM), 99.2% (active); in assay [2] (setting [7]), 99% (active); in assay [2] (setting [8]), 100% (active); in assay [2] (at 50.0 µM), 99.4% (active). Besides, the growth inhibition in assay [3] (setting [7]) is 99% (active); in assay [3] (setting [8]), 100% (active); in assay [3] (at 50.0 µM), 59.5%; in assay [4] (setting [7]), 71% (active); in assay [4] (setting [8]) it was 99% (active); in assay [4] (at 50.0 µM), 99.4% (active). Moreover, the growth inhibition in assay [5] (setting [7]) was 99% (active); in assay [5] (setting [8]), 100% (active); in assay [5] (at 50.0 µM), 98.8% (active); in assay [6] (setting [7]), 98% (active); in assay [6] (setting [8]) it was 100% (active); in assay [6] (at 50.0 µM), 99.5% (active).

Regarding `COC(=O)c1ccccc1C(=O)c1cc(OC)c2c(c1OC)CCCC2`, the growth inhibition in assay [1] (setting [7]) is -2%; in assay [1] (setting [8]) it was 59%; in assay [1] (at 50.0 µM) it was 90.8% (active); in assay [2] (setting [7]), 0%; in assay [2] (setting [8]) it was 64%; in assay [2] (at 50.0 µM) it was 94.5% (active). Also, the growth inhibition in assay [3] (setting [7]) was 5%; in assay [3] (setting [8]) it was 63%; in assay [3] (at 50.0 µM), 75.5% (active); in assay [4] (setting [7]) it was -69%; in assay [4] (setting [8]), 23%; in assay [4] (at 50.0 µM) it was 47.6%. In addition, the growth inhibition in assay [5] (setting [7]) is 3%; in assay [5] (setting [8]) it was -45%; in assay [5] (at 50.0 µM), 77% (active); in assay [6] (setting [7]), 3%; in assay [6] (setting [8]), 24%; in assay [6] (at 50.0 µM), 82.9% (active).

In the case of `C1CCC(CC2CCC(NC3=NCCO3)CC2)CC1` (stereo not given), the growth inhibition was -23% in assay [1] (setting [7]); 97% (active) in assay [1] (setting [8]); 88.6% (active) in assay [1] (at 50.0 µM); -12% in assay [2] (setting [7]); 96% (active) in assay [2] (setting [8]); 87.5% (active) in assay [2] (at 50.0 µM). Also, the growth inhibition in assay [3] (setting [7]) was -22%; in assay [3] (setting [8]), 99% (active); in assay [3] (at 50.0 µM), 87.2% (active); in assay [4] (setting [7]), -8%; in assay [4] (setting [8]), 91% (active); in assay [4] (at 50.0 µM), 88.2% (active). Further, the growth inhibition is -35% in assay [5] (setting [7]); 98% (active) in assay [5] (setting [8]); 91.2% (active) in assay [5] (at 50.0 µM); -9% in assay [6] (setting [7]); 99% (active) in assay [6] (setting [8]); 84.3% (active) in assay [6] (at 50.0 µM).

`CCOC(=O)c1ccc(N=Cc2cc(Cl)cc(Cl)c2O)cc1`: the growth inhibition in assay [1] (setting [7]) is 67%; in assay [1] (setting [8]), 99% (active); in assay [1] (at 50.0 µM) it was 86.7% (active); in assay [2] (setting [7]), 72% (active); in assay [2] (setting [8]), 100% (active); in assay [2] (at 50.0 µM) it was 88.5% (active). The growth inhibition was 28% in assay [3] (setting [7]); 84% (active) in assay [3] (setting [8]); 91% (active) in assay [3] (at 50.0 µM); 37% in assay [4] (setting [7]); 85% (active) in assay [4] (setting [8]); 78.9% (active) in assay [4] (at 50.0 µM). Also, the growth inhibition is 62% in assay [5] (setting [7]); 96% (active) in assay [5] (setting [8]); 87.2% (active) in assay [5] (at 50.0 µM); 52% in assay [6] (setting [7]); 100% (active) in assay [6] (setting [8]); 84.5% (active) in assay [6] (at 50.0 µM).
